Screens (PubChem BioAssay)
Most compounds without a hit are left out; they make up all but 4.8% or so of the library.
ssDAF12 agonist – activates DAF-12 receptor from parasite S. stercoralis; AID 652126; actives 1% (n = 370,000); HEK293 ssDAF-12/GRIP1 lit1-tk-luc reporter, luminescence; % of 3 µM dafachronic acid response; activation, % at 6.8 µM;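 active = activation above the mean over all tested compounds plus 3 SD, cut at about 0.9% in these data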;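 also: 0% = DMSO-only wells and 100% = 3 µM delta7-dafachronic acid wells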
DAX1 inh-1 – DAX1 (NR0B1) inhibition, primary screen. HEK293T StAR-luciferase reporter, SF-1/DAX-1 repression relief. actives 1.1% (n = 370,000). inhibition, % at 6.8 µM;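 active = inhibition above the mean over all tested compounds plus 3 SD, cut at about 3.6% in these data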;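 also: 0% = DAX-1 cells with DMSO and 100% = cells lacking DAX-1 with DMSO; higher inhibition means more luminescence from relief of DAX-1 repression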
DAX1 inh-2 – inhibits human nuclear receptor DAX1; HEK293 Gal4-DAX1 luciferase reporter, luminescence; actives 0.99% (n = 340,000); P51843; inhibition, % at 6.75 µM;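 active = inhibition above the mean over all tested compounds plus 3 SD, cut at about 4.2% in these data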;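 also: 0% = DAX1-transfected cells with DMSO and 100% = empty-vector control cells with DMSO; inhibition shows as a rise in luminescence from relieved DAX1 repression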
Target sequence (P51843 207-470 limits assumed): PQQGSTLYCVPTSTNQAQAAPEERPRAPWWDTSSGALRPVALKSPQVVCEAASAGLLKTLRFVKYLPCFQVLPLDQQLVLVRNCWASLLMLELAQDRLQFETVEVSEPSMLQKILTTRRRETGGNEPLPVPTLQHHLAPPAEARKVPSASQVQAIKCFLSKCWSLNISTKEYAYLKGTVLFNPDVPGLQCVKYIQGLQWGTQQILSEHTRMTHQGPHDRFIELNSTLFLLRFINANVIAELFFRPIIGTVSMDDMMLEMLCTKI
SMARCA2 act – activators of SMARCA2 function | actives 1% (n = 370,000) | AID 652017 | MG213 cells, MMTV-luciferase reporter, dexamethasone, overnight | activation, % at 9.1 µM; in the data active = activation above about 7.8%;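 also: 0% = vehicle wells and 100% = reference activator wells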
hcDAF12 agonist – activates DAF-12 receptor from parasite H. contortus | HEK293 hcDAF-12 lit1-tk-luc reporter, luminescence; 0% DMSO, 100% Δ7-dafachronic acid | activation, % at 6.8 µM | actives 1.4% (n = 370,000);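 active = activation above the mean of all tested compounds plus 3 SD, cut at about 5.5% in these data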;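 also: 100% = response to 3 µM Δ7-dafachronic acid high control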
hgDAF12 agonist – activates the H. glycines DAF-12 receptor ligand-binding domain; HEK293 GAL4-hgDAF12 UAS-luciferase reporter, agonist luminescence; normalized to butyrate control; activation, % at 6.8 µM; actives 1.8% (n = 370,000); AID 687014;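 active = activation above a cutoff set at the mean of all screened compounds plus 3 SD, cut at about 10% in these data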;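 also: 0% = DMSO wells and 100% = sodium butyrate wells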
DAX1 inh confirm – NR0B1 (human) inhibition, confirmation. shares compounds with DAX1 inh-1. HEK293T StAR-promoter luciferase reporter, SF-1/DAX-1 repression. actives 87% (n = 2,400). inhibition, % at 6.8 µM;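 active = inhibition above the average of every tested compound plus 3 SD, cut at about 3.8% in these data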;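 also: 0% = DAX-1 cells with DMSO and 100% = no DAX-1 control cells with DMSO; active compounds raise luminescence by relieving repression of the StAR reporter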
SF1 mutant ctr – nonselective inhibitor or artifact in SF-1 mutant DAX1 counter-screen | shares compounds with DAX1 inh-1 | HEK293 StAR-luciferase, SF-1 AF2 mutant, luminescence | inhibition, % at 6.8 µM | actives 78% (n = 2,400) | AID 652136;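 active = inhibition above the mean of all tested compounds plus 3 SD, cut at about 3% in these data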;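 also: 0% = DAX-1 transfected cells with DMSO and 100% = cells without DAX-1 with DMSO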
* hit, by the source's call; / = not tested or not shown.

SMILES | ssDAF12 agonist | DAX1 inh-1 | DAX1 inh-2 | SMARCA2 act | hcDAF12 agonist | hgDAF12 agonist | DAX1 inh confirm | SF1 mutant ctr
C=C1CCCC2OC(CC3=CC4/C(C)=C/CC(C)CC(/C=C(\C)C(O)C5CC(O)C(O)C(CCC(O)/C=C/C(C)=C/CCC6=NCCC(C3)C64C)O5)OC(=O)CC3OC(C(O)C1)C(O)C3O)CC(O)C2O (stereo not drawn) | 0.2 | 7.9* | / | 1.2 | 5.8* | -0.5 | 11.4* | -2.6
Cc1cc(C)c(CN2CCN(C(=O)CC[C@H]3O[C@@H](n4cnc5c(NC(=O)c6ccccc6)ncnc54)[C@H](O)[C@@H]3O)CC2)c(C)c1 | -1.0 | 0.5 | / | -3.8 | 0.0 | 3.1 | / | /
COc1ccc(-c2oc3c(c2C#CC2(O)CCCCC2)C(OC)CCC3)cc1 (stereo not drawn) | -1.2 | 5.6* | / | 4.7 | -2.2 | 2.5 | -1.4 | -1.3
Cc1ccc(C)c(Nc2cc(C)nc3ccccc23)c1 | -1.6 | -0.7 | 0.1 | 1.1 | -1.6 | -0.4 | / | /
Cc1ccc(CC(=O)Nc2ccc(Cl)cn2)cc1 | -1.4 | 0.0 | 1.4 | 4.5 | -1.4 | 3.2 | / | /
O=C(NNC(=S)Nc1cccc(Cl)c1)c1ccccc1 | 0.1 | 5.3* | 1.1 | 3.6 | 3.0 | 6.5 | 4.8* | 4.0*
O=C(CSCC(=O)N1CCCCC1)Nc1nc(-c2ccc(Cl)s2)cs1 | -0.6 | -1.0 | 0.2 | -0.1 | 4.9 | 7.1 | / | /
C[C@@H]1CCCCO[C@H](CN(C)C(=O)Nc2cccc3ccccc23)[C@@H](C)CN([C@H](C)CO)C(=O)c2cc(NC(=O)c3ccccc3)ccc2O1 | -1.0 | -0.2 | -0.6 | -1.4 | -1.0 | -1.9 | / | /
Cc1ccc(OCC(=O)Nc2ccc(Cl)cc2)c([N+](=O)[O-])n1 | -0.1 | 6.2* | 2.9 | 3.8 | 1.2 | 11.3* | 10.0* | 7.5*
COc1cc(Cl)ccc1OCc1cc(C(=O)N2C[C@H]3CC[C@H]2C3)no1 | 0.1 | 5.5* | 3.1 | 5.8 | 2.2 | 7.9 | 4.7* | 4.0*
O=C(Nc1nc2ccc(F)cc2s1)C1=COCCO1 | 0.1 | 7.5* | -3.4 | 1.7 | 4.9 | 2.8 | 7.6* | 3.1*
Cc1cccc(C(=O)NNC(=O)C2CCCCC2)c1O | -1.1 | 4.6* | 3.3 | -2.9 | 0.3 | 1.4 | 1.6 | 1.1
CCOc1ccc(NC(=O)c2ccncc2)cc1 | -1.5 | 0.0 | 3.5 | -2.3 | 0.8 | -0.1 | / | /
O=C(CN1CCN(S(=O)(=O)c2ccc(Cl)cc2)CC1)NCC1(N2CCOCC2)CCCCC1 | -1.1 | 4.7* | 0.0 | -2.8 | -2.1 | -0.6 | 1.4 | 2.5
COC(=O)CSc1nc2ccccc2o1 | -1.4 | 0.3 | 1.7 | -1.9 | 3.8 | -0.3 | / | /
CCOCC(=O)Nc1c(C(=O)Nc2ccc3c(c2)OCCO3)oc2ccccc12 | -0.2 | 7.0* | 0.1 | -0.9 | 0.7 | 10.0 | 6.3* | 3.1*
c1ccc2sc(N3CCCN(Cc4nc(-c5cnccn5)no4)CC3)nc2c1 | -2.2 | -0.5 | -1.9 | -1.8 | -2.6 | -3.1 | / | /
COc1ccccc1Cc1c(-c2ccc(C)cc2)nc2c(C)cc(Br)cn12 | 0.7 | 5.3* | / | -4.0 | 2.8 | 4.8 | -0.4 | -0.4
CCOC(=O)C(=O)NC1CC=CCC1c1ccc2c(c1)OCO2 (stereo not drawn) | -1.3 | 0.6 | 0.4 | -3.0 | 0.7 | -1.9 | / | /
CCC1(c2ccccc2)SC(=O)NC1=O (stereo not drawn) | -1.3 | -0.6 | 4.2 | -1.1 | -0.8 | -3.2 | / | /
Cc1cc(=O)[nH]c(N/N=C/c2ccc(N(C)C)cc2)n1 | -1.2 | 0.4 | 0.3 | -1.5 | -0.6 | 1.4 | / | /
Cc1cccc(C(=O)N/N=C/c2coc3ccccc3c2=O)c1 | -0.3 | 1.1 | -0.1 | -3.6 | 0.8 | 1.4 | / | /
COc1ccc(CNC(=O)O[C@H]2CC[C@@]34CCCN3C(=O)CCC[C@H]4C2)cc1OC | -0.4 | / | / | / | -1.9 | -0.9 | / | /
Cn1cccc1C(=O)OCC(=O)Nc1ccc2c(c1)OCCO2 | 0.4 | 7.1* | -0.4 | -5.7 | 4.0 | 10.8* | 12.1* | 7.0*
Nc1cnn(C2OC(CO)C(O)C2O)c(=O)n1 (stereo not drawn) | -1.6 | 4.6* | -0.8 | -4.9 | 1.0 | -4.2 | 6.8* | -0.2
